# Assay results as given in PubChem BioAssay.
# Activity calls are given as the source filed them.
# Key:
# [1] = small molecules captured by biotinylated probe aFSTL3 – biochemical, small-molecule microarray, fluorescence 635/667, stem cell growth factor project, primary screen (AID 1064); conditions: higher = more signal;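 note: measures binding of the biotinylated anti-FSTL3 antibody to printed compounds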
# [2] = binders from COS7 lysate, DM2A8 probe, primary screen, torsin A project, cell lysate, small-molecule microarray, fluorescence 635/667 (AID 1065); conditions: higher = more signal, COS7 lysate expressing mutant human TOR1A
# [3] = small molecules captured by biotinylated probe aFGF2 – biochemical, small-molecule microarray, fluorescence 635/667, stem cell growth factor project, primary screen (AID 1067); conditions: higher = more signal;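 note: measures binding of biotinylated aFGF2 protein to printed compounds on slides; z-score merges feature fluorescence and signal-to-noise across triplicate slides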
# [4] = small molecules captured by biotinylated probe aFGF10 – biochemical, small-molecule microarray, fluorescence 635/667, stem cell growth factor project, primary screen (AID 1071); conditions: higher = more signal;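 note: score merges 667 nm spot intensity and signal to noise from triplicate slides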
# [5] = molecular target: Neurogenic locus notch homolog protein 2 (Homo sapiens) (UniProt Q04721); test: small molecules binding Notch2 protein – biochemical, small-molecule microarray, 635 nm fluorescence, stem cell growth factors, primary screen (AID 1073); conditions: higher = more signal
# Chain of Neurogenic locus notch homolog protein 2 (Homo sapiens) (Q04721 whole entry, looked up, canonical isoform): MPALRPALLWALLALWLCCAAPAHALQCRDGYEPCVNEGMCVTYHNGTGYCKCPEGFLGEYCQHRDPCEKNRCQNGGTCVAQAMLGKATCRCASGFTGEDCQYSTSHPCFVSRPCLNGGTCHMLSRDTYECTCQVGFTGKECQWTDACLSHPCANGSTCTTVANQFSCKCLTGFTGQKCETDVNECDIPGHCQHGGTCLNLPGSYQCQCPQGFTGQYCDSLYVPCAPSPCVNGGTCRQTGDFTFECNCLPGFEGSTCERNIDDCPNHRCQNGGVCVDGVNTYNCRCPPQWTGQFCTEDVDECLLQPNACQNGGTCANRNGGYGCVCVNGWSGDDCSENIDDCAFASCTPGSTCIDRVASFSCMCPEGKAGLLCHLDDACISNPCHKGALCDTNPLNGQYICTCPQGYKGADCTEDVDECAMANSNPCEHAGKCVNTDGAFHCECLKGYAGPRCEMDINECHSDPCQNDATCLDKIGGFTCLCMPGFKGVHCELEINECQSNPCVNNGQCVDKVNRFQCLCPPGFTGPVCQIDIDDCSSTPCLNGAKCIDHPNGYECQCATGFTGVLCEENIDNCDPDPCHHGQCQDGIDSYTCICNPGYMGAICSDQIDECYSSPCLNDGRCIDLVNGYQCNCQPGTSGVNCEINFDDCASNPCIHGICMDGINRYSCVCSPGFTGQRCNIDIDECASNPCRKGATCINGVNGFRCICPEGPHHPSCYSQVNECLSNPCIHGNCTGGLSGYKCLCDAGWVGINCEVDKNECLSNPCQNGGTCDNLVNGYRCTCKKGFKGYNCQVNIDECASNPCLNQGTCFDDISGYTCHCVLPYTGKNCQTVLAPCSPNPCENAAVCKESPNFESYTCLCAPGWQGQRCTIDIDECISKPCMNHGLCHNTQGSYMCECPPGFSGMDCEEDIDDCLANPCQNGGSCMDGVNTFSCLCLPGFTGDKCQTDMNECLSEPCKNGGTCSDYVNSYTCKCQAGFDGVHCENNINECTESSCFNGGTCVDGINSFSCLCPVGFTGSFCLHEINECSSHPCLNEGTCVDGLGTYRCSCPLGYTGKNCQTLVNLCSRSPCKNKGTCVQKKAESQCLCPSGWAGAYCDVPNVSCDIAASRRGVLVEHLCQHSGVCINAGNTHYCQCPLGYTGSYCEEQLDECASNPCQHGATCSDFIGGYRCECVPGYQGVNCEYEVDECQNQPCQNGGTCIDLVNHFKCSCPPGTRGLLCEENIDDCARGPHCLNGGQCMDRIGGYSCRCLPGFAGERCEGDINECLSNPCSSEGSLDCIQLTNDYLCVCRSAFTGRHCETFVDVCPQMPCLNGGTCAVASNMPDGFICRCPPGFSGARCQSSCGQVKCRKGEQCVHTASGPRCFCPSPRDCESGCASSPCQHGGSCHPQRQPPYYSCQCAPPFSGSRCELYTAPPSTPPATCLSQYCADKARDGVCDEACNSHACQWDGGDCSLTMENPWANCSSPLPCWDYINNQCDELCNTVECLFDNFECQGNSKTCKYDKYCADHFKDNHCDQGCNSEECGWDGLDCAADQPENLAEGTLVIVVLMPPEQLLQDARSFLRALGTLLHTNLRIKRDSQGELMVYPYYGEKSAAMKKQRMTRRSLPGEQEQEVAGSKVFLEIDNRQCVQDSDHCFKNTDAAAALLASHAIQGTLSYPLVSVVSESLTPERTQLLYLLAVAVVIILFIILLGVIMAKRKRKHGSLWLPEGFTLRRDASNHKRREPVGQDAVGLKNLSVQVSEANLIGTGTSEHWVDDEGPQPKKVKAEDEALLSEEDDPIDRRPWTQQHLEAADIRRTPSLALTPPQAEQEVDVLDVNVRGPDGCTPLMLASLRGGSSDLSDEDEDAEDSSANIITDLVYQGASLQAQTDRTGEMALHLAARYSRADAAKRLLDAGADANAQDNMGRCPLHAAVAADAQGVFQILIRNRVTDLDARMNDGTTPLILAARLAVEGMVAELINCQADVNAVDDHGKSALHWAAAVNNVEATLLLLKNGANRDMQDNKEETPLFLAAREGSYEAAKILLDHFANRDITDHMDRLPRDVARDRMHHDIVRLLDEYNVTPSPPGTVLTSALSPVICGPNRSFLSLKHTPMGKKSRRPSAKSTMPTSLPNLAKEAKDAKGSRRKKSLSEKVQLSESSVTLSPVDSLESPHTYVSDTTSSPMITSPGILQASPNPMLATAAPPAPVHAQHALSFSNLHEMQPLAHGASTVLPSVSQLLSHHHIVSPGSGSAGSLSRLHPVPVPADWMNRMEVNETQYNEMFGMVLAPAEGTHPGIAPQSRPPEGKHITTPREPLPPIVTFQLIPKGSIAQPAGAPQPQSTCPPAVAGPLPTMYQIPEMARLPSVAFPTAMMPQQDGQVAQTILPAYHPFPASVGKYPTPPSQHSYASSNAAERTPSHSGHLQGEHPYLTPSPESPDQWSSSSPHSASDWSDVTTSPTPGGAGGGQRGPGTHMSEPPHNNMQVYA
# [6] = molecular target: Pro-neuregulin-1, membrane-bound isoform (Homo sapiens) (UniProt Q02297); test: small molecules binding neuregulin-1 protein – biochemical, small-molecule microarray, fluorescence 635/667, psychiatric disease protein project, primary screen (AID 1075); conditions: NRG1 binding, 635 nm fluorescence, higher = more signal;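 note: score combines 667 nm spot fluorescence with signal to noise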
# Chain of Pro-neuregulin-1, membrane-bound isoform (Homo sapiens) (Q02297 whole entry, looked up, the tested form may be a part, canonical isoform): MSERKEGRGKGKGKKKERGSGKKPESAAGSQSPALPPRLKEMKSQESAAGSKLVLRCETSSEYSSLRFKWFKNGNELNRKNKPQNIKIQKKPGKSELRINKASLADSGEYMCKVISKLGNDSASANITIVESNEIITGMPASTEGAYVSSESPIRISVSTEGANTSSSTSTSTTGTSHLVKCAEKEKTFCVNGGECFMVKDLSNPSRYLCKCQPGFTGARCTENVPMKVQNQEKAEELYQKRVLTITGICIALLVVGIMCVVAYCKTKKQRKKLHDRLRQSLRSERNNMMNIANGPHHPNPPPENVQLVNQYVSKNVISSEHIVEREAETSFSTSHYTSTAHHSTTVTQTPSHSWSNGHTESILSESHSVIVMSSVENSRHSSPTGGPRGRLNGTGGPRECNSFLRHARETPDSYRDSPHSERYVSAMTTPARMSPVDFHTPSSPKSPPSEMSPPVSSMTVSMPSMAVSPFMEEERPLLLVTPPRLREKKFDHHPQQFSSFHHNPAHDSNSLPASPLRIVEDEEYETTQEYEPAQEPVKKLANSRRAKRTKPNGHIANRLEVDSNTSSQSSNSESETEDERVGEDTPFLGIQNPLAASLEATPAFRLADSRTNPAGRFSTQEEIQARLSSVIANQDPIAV
# [7] = tested on: Neuregulin-1 EGF-like domain; test: small molecules binding NRG1 EGF domain – biochemical, small-molecule microarray, 635 nm fluorescence, primary screen (AID 1081); conditions: higher = more signal;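 note: binding of the protein to compounds printed on small-molecule microarray slides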
# [8] = FRG1 expression reporter modulators in myotubes – cell-based, C2C12 myotubes, firefly/Renilla luciferase, luminescence, FRG1 inhibition for FSHD, primary screen (AID 1084); conditions: FRG1 promoter luciferase, higher = more signal, called active from +8 up or from −8 down
# [9] = small molecules captured by biotinylated probe aFST – biochemical, small-molecule microarray, fluorescence 635/667, stem cell growth factor project, primary screen (AID 1086); conditions: higher = more signal;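 note: score merges 667 nm fluorescence with signal-to-noise of each printed compound spot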
# [10] = binders of probe aHhip on microarray, primary screen, stem cell growth factor project, biochemical, small-molecule microarray, fluorescence 635/667 (AID 1087); conditions: higher = more signal;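 note: score merges spot fluorescence at 667nm with spot signal to noise ratio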
# [11] = tested on: PRMT1 (protein arginine N-methyltransferase 1); test: small molecules binding arginine methyltransferase PRMT1 – biochemical, small-molecule microarray, 635 nm fluorescence, primary screen (AID 1088); conditions: higher = more signal;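 note: binding of Prmt1 protein to compounds spotted on small-molecule microarray slides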
# [12] = growth effects on S. cerevisiae YJM789 – YJM789 clinical isolate, OD600, 24 h, basal, primary screen (AID 1089); conditions: higher = more signal, called active from +8 up or from −8 down;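 note: growth of clinical yeast isolate S. cerevisiae YJM 789 seeded 1000 cells per well; test concentration not given here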
# [13] = S. pombe growth modifiers, basal conditions – strain 972, OD600, 24 h, no modulator, primary screen (AID 1090);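 note: basal condition with compound alone and no growth modifier present; test concentration not given here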; conditions: S. pombe 972 growth, higher = more signal, called active from +8 up or from −8 down
# [14] = budding yeast growth modifiers under rapamycin – strain BY4716, OD600, 96 h, primary screen (AID 1091); note: test concentration not given here; conditions: S. cerevisiae BY4716 + rapamycin, higher = more signal, called active from +8 up or from −8 down
# [15] = molecular target: Torsin-1A-interacting protein 2 (Homo sapiens) (UniProt Q8NFQ8); test: small molecules binding lysate-expressed LULL1 – cell lysate, human LULL1 lysate, 635/667 nm fluorescence, primary screen (AID 1092); conditions: small-molecule microarray, hLULL1 lysate binding, 635 nm fluorescence; higher = more signal;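 note: probe is lysate of COS7 cells overexpressing human LULL1; score merges per-feature 667 nm fluorescence with signal-to-noise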
# Chain of Torsin-1A-interacting protein 2 (Homo sapiens) (Q8NFQ8 whole entry, looked up): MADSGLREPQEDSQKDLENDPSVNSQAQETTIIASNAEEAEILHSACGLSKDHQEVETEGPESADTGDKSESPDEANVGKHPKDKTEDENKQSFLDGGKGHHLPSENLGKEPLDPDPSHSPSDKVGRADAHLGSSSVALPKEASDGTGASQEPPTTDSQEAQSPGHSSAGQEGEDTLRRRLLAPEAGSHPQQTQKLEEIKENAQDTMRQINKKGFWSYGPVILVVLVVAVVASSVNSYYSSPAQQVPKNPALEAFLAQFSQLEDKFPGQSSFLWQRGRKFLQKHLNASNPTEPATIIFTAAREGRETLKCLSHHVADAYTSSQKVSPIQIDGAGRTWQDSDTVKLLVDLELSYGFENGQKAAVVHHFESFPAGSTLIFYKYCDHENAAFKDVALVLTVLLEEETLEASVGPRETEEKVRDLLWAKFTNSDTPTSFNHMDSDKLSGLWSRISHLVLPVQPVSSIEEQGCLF
# [16] = optical density change of DRC41 E. coli – strain DRC41, OD650, 24 h, E. coli filamentation project, primary screen (AID 1093);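 note: MC1000 strain lacking acrAB efflux and sulA so SOS filamentation is blocked; test concentration not given here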; conditions: E. coli DRC41 growth, higher = more signal, called active from +8 up or from −8 down
# [17] = probe aLefty2 binding to arrayed compounds – biochemical, biotinylated probe, 635/667 nm fluorescence, primary screen (AID 1094); conditions: small-molecule microarray, higher = more signal;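 note: score merges spot fluorescence near 667 nm with spot signal-to-noise ratio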
# [18] = tested on: Noggin (protein binding on small-molecule microarray); test: small molecules binding Noggin protein – biochemical, 635/667 nm fluorescence, primary screen (AID 1095); conditions: 635 nm fluorescence, higher = more signal;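 note: score merges 667 nm feature fluorescence with signal to noise over triplicate slides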
# [19] = molecular target: Neurogenic locus notch homolog protein 3 (Homo sapiens) (UniProt Q9UM47); test: small molecules binding NOTCH3 protein – biochemical, 635/667 nm fluorescence, primary screen (AID 1096); conditions: small-molecule microarray, 635 nm fluorescence, higher = more signal
# [20] = probe aEGFR binding to arrayed compounds – biochemical, biotinylated probe, 635/667 nm fluorescence, primary screen (AID 1097); conditions: small-molecule microarray, higher = more signal;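 note: probe is a biotinylated anti-EGFR antibody binding compounds printed on slides; score combines fluorescence near 667 nm and signal to noise of each spot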
SMILES,composite z-score [1],composite z-score [2],composite z-score [3],composite z-score [4],composite z-score [5],composite z-score [6],composite z-score [7],z-score [8],composite z-score [9],composite z-score [10],composite z-score [11],z-score [12],z-score [13],z-score [14],composite z-score [15],z-score [16],composite z-score [17],composite z-score [18],composite z-score [19],composite z-score [20]
O=C1c2ccccc2[C@@]2(Cc3ccccc3N(Cc3ccccc3)C2=O)[C@H](c2ccc(CO)cc2)N1C1CCCCC1,-0.382,-0.832,-0.152,-0.0341,-0.203,0.662,1.37,-0.0414 (inactive),-0.244,-0.201,1.21,-0.676 (inactive),1.1 (inactive),-0.619 (inactive),0.525,-0.0011 (inactive),-0.239,0.61,0.269,-0.2
COCCOC(=O)N1C(=O)[C@@]2(c3ccccc31)[C@H](c1ccc(O)cc1)N1[C@H](c3ccccc3)[C@H](c3ccccc3)OC(=O)[C@H]1[C@@H]2C(=O)N1CCc2cc(OC)c(OC)cc2C1,0.21,0.0749,0.0631,0.691,1.15,1.08,0.938,-1.47 (inactive),1.05,-0.179,1.54,-1.36 (inactive),0.201 (inactive),1.3 (inactive),1.17,-0.121 (inactive),0.0191,1.04,1.06,0.101
C=CCN1C(=O)[C@]2(O[C@H](CCO)[C@@H]([Si](C)(C)c3ccc(OC)cc3)[C@@H]2C)c2cc(NC(=O)[C@H](C)O)ccc21,-0.561,0.363,-0.0158,1.08,0.327,1.35,1.2,-3.94 (inactive),-0.412,-0.216,1.53,0.83 (inactive),-0.759 (inactive),1.31 (inactive),2.77,0.64 (inactive),-0.166,0.392,1.02,-0.151
CC(C)NC(=O)[C@@H]1c2ccccc2C(=O)N(Cc2ccccc2)[C@H]1c1ccc(CO)cc1,0.726,0.0445,0.0411,0.365,-1.1,1.06,1.36,-1.1 (inactive),-0.194,-0.191,0.347,-0.726 (inactive),-0.471 (inactive),-0.945 (inactive),2.36,-0.106 (inactive),0.12,-0.905,-0.376,0.243
CCOC(=O)C[C@H]1[C@H](OC(=O)c2ccccc2-c2ccccc2)[C@@H](NC(=O)Cc2ccc(OC)cc2)c2cc(OCCCO)ccc2N1C(=O)c1ccccc1,-0.0656,0.629,-0.0942,0.321,0.125,-0.299,-0.537,-0.735 (inactive),0.369,-0.0645,-0.617,0.82 (inactive),0.266 (inactive),1.36 (inactive),1.33,-1.08 (inactive),-0.218,-0.337,-0.231,-0.115
O=C1OCC=C[C@H]2OC34C=CCN(c5ccc(Cl)cc5)C(=O)[C@H]3N(CCCCCCO)C(=O)[C@@H]4[C@@H]12 (stereo not given in full),1.06,-0.793,-0.163,-0.688,-0.737,2.26,1.53,1.16 (inactive),-0.455,-0.271,-1.01,-0.88 (inactive),-1.63 (inactive),-0.787 (inactive),1.92,0.437 (inactive),-0.0936,-1.51,-0.464,-0.273
COC(=O)[C@@]1(Cc2ccc(OC)cc2)[C@H]2c3cc(C(=O)N(C)C)n(Cc4c(OC)[nH]cc(C)c4=O)c3C[C@H]2CN1C(=O)c1ccccc1,0.522,0.0954,-0.102,0.289,1.49,1.92,1.08,-1.04 (inactive),0.927,-0.444,-0.386,-1.88 (inactive),0.349 (inactive),-0.464 (inactive),3.62,-0.252 (inactive),-0.0404,-0.0598,0.145,0.487
COCCOC(=O)N1C(=O)[C@@]2(c3cc(C#CCCO)ccc31)[C@H](C(=O)NC[C@H](O)c1ccccc1)[C@H]1C(=O)O[C@H](c3ccccc3)[C@H](c3ccccc3)N1[C@@H]2c1ccc(O)cc1,-0.221,0.464,-0.0058,0.627,0.026,1.48,1.21,-1.04 (inactive),0.0399,-0.134,0.66,1.22 (inactive),0.572 (inactive),1.68 (inactive),2.35,0.856 (inactive),-0.0862,1.7,0.459,-0.137
COC(=O)C1=CC(CCCO)=CC(C2CC2)N(Cc2sc3ccccc3c2Cl)C=C1C(=O)OC (stereo not given),-0.0356,0.43,0.0216,0.889,1.44,1.98,1.08,-1.73 (inactive),1.1,-0.266,1.54,0.258 (inactive),-3.05 (inactive),-1.55 (inactive),3.36,0.404 (inactive),0.198,0.346,1.16,0.0746
O=C1O[C@@H](c2ccccc2)[C@@H](c2ccccc2)N2[C@@H](c3ccccc3OCCO)[C@]3(C(=O)Nc4ccc(C#CC5(O)CCCCCC5)cc43)[C@@H](C(=O)Nc3nc4ccccc4s3)[C@H]12,-0.508,0.984,-0.0113,0.895,1.22,0.678,1.11,-0.0944 (inactive),0.806,1.22,1.56,1.39 (inactive),1.96 (inactive),3.42 (inactive),2.19,0.0499 (inactive),0.01,1.33,1.06,1.01
